In the supplement of paper PMC6992640:
± gives the standard deviation of the averaged measurements.

Test system: WHIM2 (cells of a triple-negative basal-like breast cancer xenograft)
Assay: cell viability (% of vehicle); higher = less cytotoxic
Conditions: 10 µM; 72 h
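Also: PDX cells carrying CMV promoter-driven luciferase, viability read as total photon flux per second by IVIS imaging following D-luciferin, vehicle control 0.1% DMSO.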

SMILES | cell viability
O=C1NC(=O)[C@@H](c2c[nH]c3ccccc23)[C@H]1c1cn2c3c(cccc13)CCC2 [Tivantinib (ARQ 197)] | 107 ± 11
CCC1(O)CC2CN(CCc3c([nH]c4ccccc34)C(C(=O)OC)(c3cc4c(cc3OC)N(C)C3C(O)(C(=O)OC)C(OC(C)=O)C5(CC)C=CCN6CCC43C65)C2)C1 (stereo unspecified) [vinblastine] | 80.7 ± 22
Nc1ccn(C2CCC(CO)O2)c(=O)n1 (stereo unspecified) [Zalcitabine] | 85.08 ± 0.32
CCc1nc(N)nc(N)c1-c1ccc(Cl)cc1 [Pyrimethamine] | 119 ± 4.7
C=C[C@]1(C)C[C@@H](OC(=O)CSC2C[C@H]3CC[C@@H](C2)N3C)[C@]2(C)[C@H](C)CC[C@]3(CCC(=O)[C@H]32)[C@@H](C)[C@@H]1O (stereo partly specified) [Retapamulin] | 80.3 ± 5.3
Nc1ccc(S(N)(=O)=O)cc1 [Sulfanilamide] | 105 ± 7.5
CN(C)CCC(c1ccc(Br)cc1)c1ccccn1.O=C(O)C=CC(=O)O (stereo unspecified) [Brompheniramine hydrogen maleate] | 97.9 ± 3.3
O=C1CCC(N2C(=O)c3ccccc3C2=O)C(=O)N1 (stereo unspecified) [Thalidomide] | 103 ± 19
Cc1cccc(-c2nn3c(c2-c2ccnc4ccc(C(N)=O)cc24)CCC3)n1 | 147 ± 41
O=C(CS(=O)Cc1ccco1)NCC=CCOc1cc(CN2CCCCC2)ccn1 (stereo unspecified) [Lafutidine] | 88.6 ± 19
c1ccc(-c2ccc(C(c3ccccc3)n3ccnc3)cc2)cc1 (stereo unspecified) [Bifonazole] | 121 ± 1.4
Nc1nccs1 [Aminothiazole] | 116 ± 5.8
NC(=O)N1c2ccccc2C=Cc2ccccc21 [Carbamazepine] | 75.2 ± 22
CN(CC=CC#CC(C)(C)C)Cc1cccc2ccccc12 [Terbinafine] | 73.1 ± 24
CCCN1CCCCC1C(=O)Nc1c(C)cccc1C.Cl.O (stereo unspecified) [Ropivacaine hydrochloride monohydrate] | 90.8 ± 14
NCCCCC(NC(CCc1ccccc1)C(=O)O)C(=O)N1CCCC1C(=O)O.O.O (stereo unspecified) [Lisinopril dihydrate] | 94 ± 22
Cn1c(=O)cc(N2CCCC(N)C2)n(Cc2cc(F)ccc2C#N)c1=O (stereo unspecified) [Trelagliptin] | 96.8 ± 4.5
Nc1ccn(C2CSC(CO)O2)c(=O)n1 (stereo unspecified) [Lamivudine] | 94.3 ± 11

SMILES | cell viability
Clc1ccc(C(Cn2ccnc2)OCc2csc3c(Cl)cccc23)c(Cl)c1.O=[N+]([O-])O (stereo unspecified) [Sertaconazole nitrate] | 150 ± 36
O=C(O)c1cc(-c2ccccc2)nc2ccccc12 [Cinchophen] | 138 ± 6.4
CN1CCCC(n2nc(Cc3ccc(Cl)cc3)c3ccccc3c2=O)CC1.Cl (stereo unspecified) [Azelastine HCl] | 78.7 ± 8.4
Cc1cc(=O)[nH]c(=S)[nH]1 [Methylthiouracil] | 80.6 ± 8.1
CC(COc1ccccc1)N(CCCl)Cc1ccccc1.Cl (stereo unspecified) [Phenoxybenzamine HCl] | 93.9 ± 10
Cc1cn(C2CC(O)C(CO)O2)c(=O)[nH]c1=O (stereo unspecified) [Telbivudine] | 94.1 ± 16
CCCCCCCCCCCCCCCCO [1-Hexadecanol] | 94.2 ± 11
COC(=O)C1=COC(O)C2C(CO)=CCC12 (stereo unspecified) [Genipin] | 124 ± 11
CCOC(=O)CC(=O)N1CCSC1COc1ccccc1OC (stereo unspecified) [Moguisteine] | 88.7 ± 22
CC(Cc1cc2c(c(C(N)=O)c1)N(CCCO)CC2)NCCOc1ccccc1OCC(F)(F)F (stereo unspecified) [Silodosin] | 98 ± 21
COc1ccc(CN(CCN(C)C)c2ccccn2)cc1.O=C(O)/C=C\C(=O)O [Mepyramine maleate] | 94.4 ± 8.4
O=C(O)CCNC(=O)c1ccc(/N=N/c2ccc(O)c(C(=O)O)c2)cc1 [Balsalazide] | 98.8 ± 15
COC(=O)CCc1ccc(OCC(O)CNC(C)C)cc1.Cl (stereo unspecified) [Esmolol HCl] | 108 ± 17
Cc1ncc([N+](=O)[O-])n1CCO [Metronidazole] | 81 ± 16
CCCCc1nc(Cl)c(CO)n1Cc1ccc(-c2ccccc2-c2nnn[n-]2)cc1.[K+] [Losartan Potassium (DuP 753)] | 87 ± 17
CC(C)(C)C(=O)C(Oc1ccc(Cl)cc1)n1ccnc1 (stereo unspecified) [Climbazole] | 121 ± 6.3
Nc1ccc(C(=O)NCC(=O)[O-])cc1.[Na+] [Sodium 4-amiropparaty Hyalrate] | 95.4 ± 6
Cl.Clc1ccc2nsnc2c1NC1=NCCN1 [Tizanidine HCl] | 88.3 ± 14
